Shown are actives, neighbours in structure and some others; about 0.45% of the full set was active somewhere.
aGlu spleen mod = lysosomal alpha-glucosidase (human) modulation | Potency, µM (series often up to 79.9 µM), hits mostly inhibitors | 240,000 compounds, 0.006% hits | P10253 | human spleen homogenate, 4-MU-alpha-glucoside fluorescence
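Human spleen homogenate (1 ug) with 4-methylumbelliferyl-alpha-D-glucopyranoside (1 mM final) in 50 mM citrate/phosphate pH 5.0, 0.01% Tween-20; 40 min at 37 C. Stopped at pH 10; 4-MU fluorescence Ex 365/Em 440 nm; AC50 by Hill fit.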
GAA glycogen mod = GAA glycogen-cleavage inhibition or activation; P10253; recombinant GAA, glycogen substrate, Amplex Red glucose oxidase fluorescence; Potency, µM (titrated, usually from 76.4 µM), usual class: inhibitors; 300,000 compounds, 0.38% hits;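 also: the screen sought inhibitors and activators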
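Recombinant human alpha-glucosidase (4 nM final) hydrolysed bovine liver glycogen (30 ug) for 40 min at 37 C in pH 5.0 citrate/phosphate with 0.01% Tween-20. Released glucose detected by glucose oxidase/Amplex Red, Ex 573/Em 610 nm. Compounds up to 77 uM; AC50 from Hill fits.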
GAA inhib = inhibitors of human lysosomal alpha-glucosidase; P10253; purified human GAA, 4-MU-alpha-glucoside fluorescence; Potency, µM (top dose mostly 76.9 µM), most hits filed as inhibitors; 200,000 compounds, 0.005% hits; AID 1466
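Read-out is 4-methylumbelliferone fluorescence (Ex 365/Em 440 nm) after NaOH/glycine stop at pH 10. Enzyme 4 nM, substrate 400 uM, pH 5.0 citrate buffer, 20 min room temperature; AC50 from Hill-equation concentration-response.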
Menin-MLL TR inh = displaces Texas Red mutant MLL peptide from human menin; Menin + Texas Red MLL mutant peptide, fluorescence polarization; Potency, µM (series often up to 61.6 µM), usual class: inhibitors; 270,000 compounds, 0.23% hits; AID 1768; active = well fitted inhibition curve with a large enough effect in the polarisation, with a control signal flat, not every such curve was filed as active; inconclusive = small, poorly fitted or top-dose-only effect, or effect the other way, or a change in a side signal; inactive = no such curve, though single readings can be large or run the other way; the % refers to the polarisation
Target sequence (O00255 whole entry, looked up): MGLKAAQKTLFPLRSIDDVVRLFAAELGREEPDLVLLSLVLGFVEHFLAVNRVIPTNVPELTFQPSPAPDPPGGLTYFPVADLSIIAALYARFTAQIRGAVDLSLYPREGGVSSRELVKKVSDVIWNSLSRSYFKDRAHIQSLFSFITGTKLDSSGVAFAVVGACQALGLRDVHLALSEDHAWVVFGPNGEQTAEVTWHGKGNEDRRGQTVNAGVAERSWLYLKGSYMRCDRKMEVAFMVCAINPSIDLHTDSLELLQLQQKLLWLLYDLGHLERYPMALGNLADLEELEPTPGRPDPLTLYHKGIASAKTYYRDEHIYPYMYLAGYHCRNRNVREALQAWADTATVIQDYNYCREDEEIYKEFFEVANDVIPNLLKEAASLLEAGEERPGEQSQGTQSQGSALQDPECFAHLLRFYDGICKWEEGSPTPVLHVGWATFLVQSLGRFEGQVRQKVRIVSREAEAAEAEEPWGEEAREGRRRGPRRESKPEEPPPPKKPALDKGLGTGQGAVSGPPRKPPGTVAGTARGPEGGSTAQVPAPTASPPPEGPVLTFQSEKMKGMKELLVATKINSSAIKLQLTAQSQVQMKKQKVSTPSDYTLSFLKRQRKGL
MLL CXXC-DNA inh = blocks binding of human MLL CXXC domain to DNA; 290,000 compounds, 0.037% hits; Q03164; Potency, µM (series often up to 115 µM), most hits filed as inhibitors; MLL-CXXC / FITC-HOXA9 DNA fluorescence polarization; active = well fitted inhibition curve with a large enough effect in the polarisation, with a control signal flat, not every such curve was filed as active; inconclusive = small, poorly fitted or top-dose-only effect, or effect the other way, or a change in a side signal; inactive = no such curve, though single readings can be large or run the other way; the % refers to the polarisation
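Purified MLL-CXXC (added from a 7 uM solution) was preincubated 5 min at ambient with pinned compounds in 50 mM Tris-HCl pH 7.5, 50 mM NaCl, 1 mM DTT, 0.05% BSA. Fluorescein-labeled HOX-A9 DNA (50 nM solution) followed, 30 min, then polarization read.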
Menin MLL FP FL = menin-MLL binding inhibition, fluorescein peptide; FP activity change, % at 61.4 µM; AID 1766; Fluorescence polarization, fluorescein-MLL peptide displacement from menin; 290,000 tested, under 10 active; active = well fitted curve in the direction sought with a large enough effect in the polarisation, not every such curve was filed as active; inconclusive = small, poorly fitted or top-dose-only effect, or effect the other way, or a change in a side signal; inactive = no such curve, though single readings can be large or run the other way; the % refers to the polarisation
Numbers stand for hits; - = inactive; ? = inconclusive; . = no result given; ! = not active in a repeat; [ ] = another dose, or the depositor's remark. Unless noted, calls follow the shape of the dose curve; as a rule, active = well fitted curve in the direction sought with a large enough effect; inconclusive = small, poorly fitted or top-dose-only effect, or another doubt; inactive = no such curve, though single readings can be large; an effect the other way counts as inactive or inconclusive.

SMILES	aGlu spleen mod	GAA glycogen mod	GAA inhib	Menin-MLL TR inh	MLL CXXC-DNA inh	Menin MLL FP FL
COc1ccc(-c2nc3ccccn3c2Cl)cc1	.	-	.	-	-	-
CN(C)c1ccc(NC(=O)N2CCOCC2)cc1	-	13µM	-	20µM	-	-
FC(F)(F)c1cccc(NC(=S)NNC(=S)NCc2ccccc2)c1	-	12.5µM	?	?	-	-
COC1(C(F)(F)F)NC(=O)N(c2ccc(F)cc2)C1=O (stereo not given)	.	-	.	.	.	.
COc1ccc(C(=O)Nc2ccccc2C(=O)N/N=C/c2cccc3ccccc23)cc1	-	-	-	28µM	-	-
O=C(Nc1ccccc1)N1CC[C@@]2(CCCN(C(=O)c3cccc(F)c3)C2)C1	-	.	.	-	.	-
CS(=O)(=O)Cc1nc2ccccc2oc1=O	-	5.6µM	-	-	-	-
Cc1cc(C)c(Cn2c(C)c(CNCCCc3ccccc3)c(C(=O)O)c2C)c(C)c1	.	-	.	.	.	.
Cc1cn2c(=O)c(S(=O)(=O)Nc3ccc(OC(F)(F)F)cc3)c(C)nc2s1	.	-	.	.	.	.
CCc1cccc(C)c1Nc1c(-c2ccc(N(C)C)cc2)nc2cnccn12	.	10µM	.	.	.	.
CCc1ccc(OC2=NS(=O)(=O)c3ccccc32)cc1	-	-	-	-	-	-
Cc1cc2c(cc1S(=O)(=O)CCC(=O)N1CCCCC1C)OCC(=O)N2 (stereo not given)	.	-	.	.	.	.
CCCc1cc(=O)[nH]c(Nc2ccc(O)cc2)n1	-	28µM	-	.	-	-
CCOc1ccc2c(c1)-c1c(ssc1=S)C(C)(C)N2C(=O)CSC1=NCCS1	-	-	?	-	-	-
CCOC(=O)C1CCCN(c2c(C(=O)c3ccc(OCC)cc3)cnc3ccccc23)C1 (stereo not given)	.	11.2µM	.	.	.	.
Cc1cccc(NC(=S)NC(=O)c2cc(-c3ccccc3)nc3ccccc23)c1	-	-	-	35µM	-	-
Cc1ccc(CNc2ncc(-c3ccc4c(c3)OCO4)n2C)cc1	-	20µM	-	-	-	-
O=C(Nc1nc(-c2ccc(S(=O)(=O)N3CCCC3)cc2)cs1)C1COc2ccccc2O1 (stereo not given)	-	-	-	10µM	-	-
CCN(CC)c1cccc(OC2=NS(=O)(=O)c3ccccc32)c1	-	28.2µM	-	-	-	-
COc1ccccc1/C=N/Nc1cc(C)nc2ccc(C)cc12	.	?	.	-	-	-
COCCn1c(=O)cnc2cnc(Oc3ccc(OC)cc3)nc21	-	.	.	-	.	-
CCOC(=O)c1c(/N=C/c2cccc([N+](=O)[O-])c2O)sc2c1CCC2	-	-	-	.	-	-
O=C(O)/C=C/C(=O)Nc1ccc(O)cc1	-	31.6µM	-	.	-	-
Oc1ccccc1/C=N/N1CCCCC1	-	-	-	-	-	-
C/C(O)=C\c1nc2ccccc2oc1=O	-	10µM	-	.	-	-
SMILES	aGlu spleen mod	GAA glycogen mod	GAA inhib	Menin-MLL TR inh	MLL CXXC-DNA inh	Menin MLL FP FL
CCOc1cc(C(=O)Nc2cccc3cccnc23)cc(OCC)c1OCC	.	-	.	.	.	.
CCc1ccc(NC(=O)c2sc(-n3nc(C)c(Cc4ccc(OC)cc4)c3C)nc2C)cc1	.	-	.	.	.	.
Cc1ccc(S(=O)(=O)N2CCN(Cc3cc(Br)ccc3O)CC2)cc1	.	-	.	.	.	.
CC(=O)OC1CC[C@]2(C)C(CC(OC(C)=O)[C@]3(C)C2CC[C@@]2(C)C(c4ccoc4)OC(=O)C4O[C@]432)C1(C)C (stereo not given in full)	-	.	.	-	.	-
COc1ccc(COC(=O)C2=C(C)NC(=O)NC2c2cc(OC)ccc2OC)cc1 (stereo not given)	.	-	.	-	-	-
Cc1ccccc1Nc1c(-c2ccccc2O)nc2sccn12	.	11µM	.	.	.	.
Cc1ccc2oc(=O)c(/C=C(\O)c3cccs3)nc2c1	-	13µM	.	.	?	?
Cc1ccc2c(CC(=O)Nc3c(C(=O)Nc4cccc(Cl)c4)oc4ccccc34)coc2c1C	.	-	.	.	.	.
Cc1cc(C(=O)NNC(=S)Nc2ccccc2)nn1C	-	3.55µM	-	-	-	-
CCCCCCCCCCCCCC/C(C(=O)O)=C(\C)C(=O)O	-	.	.	-	.	-
O=c1oc2ccc(Cl)cc2nc1/C=C(\O)c1cccs1	-	6.3µM	.	.	?	?
CN(N)c1nc(C(F)(F)F)nc2ccccc12	-	11µM	-	-	-	-
O=C(NNc1nc2c(F)cccc2s1)C1COc2ccccc2O1 (stereo not given)	-	4.4µM	-	-	-	-
C[C@H]1[C@@H](OC(=O)CCC(=O)O)OC2OC3(C)CC[C@H]4[C@H](C)CC[C@@H]1[C@@]24OO3 (stereo not given in full)	.	.	.	-	-	-
Nc1sc(-c2ccccc2)cc1C(=O)O	-	25µM	-	?	-	-
Oc1ccc(NC(=S)N=Nc2c(O)[nH]c3ccccc23)cc1	-	40µM	-	-	-	-
Cc1cc(C(C#N)c2ccccc2)n2ncnc2n1 (stereo not given)	-	24.9µM	?	-	-	-
COC(=O)c1c(-n2c(C)cc(C=O)c2C)sc2c1CCCC2	-	-	-[15.4 µM]	28µM	-	-
Oc1ccc(/C=N/Nc2nccnc2Cl)cc1	-	11.2µM	-	-	-	-
O=C(N=C1SC2CS(=O)(=O)CC2N1c1cc(Cl)ccc1Cl)C1CCCO1 (stereo not given)	.	.	.	-	-	-
[O-]/[N+](=C\c1ccccc1)[C@@H]1CCCC[C@@H]1/[N+]([O-])=C/c1ccccc1	-	40µM	-	-	-	-
CCCn1c(-c2ccc(F)cc2)nc2c(NC3CCN(Cc4ccccc4)CC3)nc(C)nc21	-	.	.	-	.	-
C(=Nc1cccc2c(N=Cc3ccco3)cccc12)c1ccco1	-	14µM	-	?	-	?
CC(C)C(=O)c1ccc(O)c(O)c1	-	7.08µM	.	.	-	-
COC(=O)CCCCCNc1ccc(C(=O)OC)cc1N	-	22.4µM	?	-	-	-
SMILES	aGlu spleen mod	GAA glycogen mod	GAA inhib	Menin-MLL TR inh	MLL CXXC-DNA inh	Menin MLL FP FL
CNC(=O)CN1C(=O)COc2ccc(S(=O)(=O)N3CCC(C)CC3)cc21	.	-	.	.	.	.
CN(C)c1ccc(NC(=O)Cn2cc(S(=O)(=O)Cc3ccccc3Cl)c3ccccc32)cc1	.	-	.	.	.	.
Cc1ccc(CN(C(=O)c2ccccc2F)c2ccccn2)o1	.	-	.	.	.	.
COC1=C/C(=C/c2c(N)n3c(nc2=O)sc2cc(S(C)(=O)=O)ccc23)C=CC1=O	-	-	.	.	?	?
COc1cccc(Nc2nc(-c3cccc(N4C(=O)c5ccccc5C4=O)c3)cs2)c1	-	-	-	14µM	-	-
CC1CCC/C(=N/Nc2ccc([N+](=O)[O-])cc2[N+](=O)[O-])C1 (stereo not given)	-	16µM	-	-	-	-
O=C1Nc2ccccc2/C1=N\N=C\c1ccc(O)c(O)c1	-	6.3µM	-	.	-	-
COc1cccc(Nc2nc(-c3ccc(O)cc3)cs2)c1	-	-	-	?	-	-
COc1ccc(-c2cc(-c3cc(OC)ccc3O)[nH]n2)cc1	-	19.8µM	-	?	-	-
